The structures appear in SMILES notation. Inconclusive results are not listed. A number with no mark means an inactive call. Calls of active or inactive are those of the source. The call rests on the fitted dose curve; in most records, active means well fitted curve in the direction sought with a large enough effect; inconclusive means small, poorly fitted or top-dose-only effect, or another doubt; inactive means no such curve, though single readings can be large; an effect the other way counts as inactive or inconclusive.

In one experiment the test system is KB-3-1. Put plainly: Cytotoxic Profiling of Annotated Libraries Using Quantitative High-Throughput Screening (AID 1296008). Further: nearly all actives have a fitted effect of over 60% in size. Further: potency means the concentration at half of the fitted maximal effect. As to conditions: Five cell lines viability, CellTiter-Glo ATP luminescence, 48-72 h; max response: active compounds read low. A digest of the protocol:
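Cells exposed to compounds for 48 or 72 hr at 37 degrees Celsius. Viability read as ATP-coupled luminescence with CellTiter-Glo after 10 min at room temperature.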
In general terms: Cellular ATP, detected with luciferase, serves as a proxy for viable cell number.

For a further experiment, the system named is C33A. Put plainly: Primary qHTS to identify gynecologic anti-cancer compounds using libraries of approved drugs and bioactive compounds (AID 1345084). Further: nearly all actives have a fitted effect of over 55% in size. The following applies: Gynecologic cancer cell panel viability, ATPlite luminescence, 48 h; series mostly up to 57.5 µM. The essentials:
(§1)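 Cells, 1,000 per well, were allowed to settle for 16 h at 37 C before compound addition. Five concentrations were tested for 48 h, and viability was read by ATPlite luminescence after 15 min at room temperature.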
Background: In qHTS, concentration-response curves come from the screen itself.

For another experiment, the system named is CASKI. The description is as above. As to conditions: Gynecologic cancer cell panel viability, ATPlite luminescence, 48 h; series mostly up to 57.5 µM. A digest of the protocol: as §1
Another experiment concerns Es-2. The description is as above. As to conditions: Gynecologic cancer cell panel viability, ATPlite luminescence, 48 h; series mostly up to 57.5 µM. A digest of the protocol: as §1
The next experiment has as its system HeLa. Described as above. As to conditions: Gynecologic cancer cell panel viability, ATPlite luminescence, 48 h; series mostly up to 57.5 µM. The essentials:
as §1
On the % scale 0 is the no-effect control and ±100 the full control effect.

As for `O=[N+]([O-])c1ccccc1`, the max response with KB-3-1 is 12.1%.

Regarding `O=c1ccc2cc(O[C@@H]3O[C@H](CO)[C@@H](O)[C@H](O)[C@H]3O)c(O)cc2o1`, the max response in the experiment with KB-3-1 was -2.51%.

For `O=C1C=C2C=C[C@@H]3C[C@@]2(O1)[C@H]1CCCCN31`, the max response in the experiment on KB-3-1 is -12.4%.

Take `c1cc2c(c(NC3=NCCN3)c1)CCCC2`: the max response with KB-3-1 was -8.19%.

As to `CCOC(=O)/C=C(C)/C=C/C[C@@H](C)CCCC(C)C`, in the experiment with KB-3-1, the max response is 3.85%.

In the case of `CN(C)[C@@H]1C(=O)C(C(N)=O)=C(O)[C@@]2(O)C(=O)C3=C(O)c4c(O)ccc(Cl)c4[C@@](C)(O)[C@H]3C[C@@H]12`, the max response in the experiment on KB-3-1 was 2.99%.

As for `CC(=O)O[C@H]1C[C@H](O[C@H]2[C@@H](O)C[C@H](O[C@H]3[C@@H](O)C[C@H](O[C@H]4CC[C@@]5(C)[C@H](CC[C@@H]6[C@@H]5C[C@@H](O)[C@]5(C)[C@@H](C7=CC(=O)OC7)CC[C@]65O)C4)O[C@@H]3C)O[C@@H]2C)O[C@H](C)[C@H]1O[C@@H]1O[C@H](CO)[C@@H](O)[C@H](O)[C@H]1O`, in the experiment on KB-3-1, the Potency is 164 nM (active).

Consider `C[C@]12CC[C@H](OS(=O)(=O)O)CC1=CC[C@@H]1[C@@H]2CC[C@]2(C)C(=O)CC[C@@H]12`, for which the max response in the experiment with KB-3-1 is 5.94%.

With `CCN1C[C@]2(COC)[C@H](O)C[C@H](OC)[C@@]34[C@@H]5C[C@@]6(O)[C@H](OC(=O)c7ccccc7)[C@@H]5[C@@](OC(C)=O)([C@@H]([C@H](OC)[C@H]23)[C@@H]14)[C@@H](O)[C@@H]6OC`, in the experiment on KB-3-1, the max response is 2.56%.

For the molecule `C[C@]12CC[C@H]3[C@@H](CCC4=C(O)C(=O)CC[C@@H]43)[C@@H]1CC[C@@H]2OC(=O)CCC1CCCC1`, the max response with KB-3-1 is -5.37%.

Consider `CCNC(C)Cc1cccc(C(F)(F)F)c1` (stereo not drawn), for which, in the experiment with KB-3-1, the max response was 20.4%.

As to `CC1(C)[C@H](C=C(Cl)Cl)[C@H]1C(=O)OCc1c(F)c(F)cc(F)c1F`, the max response with KB-3-1 is -0.195%.

In the case of `FC(F)OC(F)(F)C(F)Cl` (stereo not drawn), the max response in the experiment on KB-3-1 was -1.37%.

As for `CNc1ccc(C(=O)CC(O)CCC(C)C2OC(=O)CC(O)CC(=O)CC(O)CC(O)CC(O)CC(O)CC3(O)CC(O)C(C(=O)OC)C(CC(O[C@@H]4O[C@H](C)[C@@H](O)[C@H](N)[C@@H]4O)/C=C/C=C/C=C/C=C/C=C/C=C/C=C/C2C)O3)cc1` (stereo partly drawn), the max response with KB-3-1 is -0.469%.

On to `CNC(=O)OCC[N+](C)(C)C`, for which, in the experiment on KB-3-1, the max response was 5.31%.

Regarding `c1ccc(C2(N3CCCC3)CCCCC2)cc1`, the max response in the experiment with KB-3-1 was 2%.

As to `Cc1cc(C)cc(C(=O)OC2C[C@H]3CC[C@@H](C2)N3C)c1` (stereo partly drawn), the max response with KB-3-1 was -7.52%.

For the molecule `COc1ccc(OC)c([C@@H](O)[C@H](C)N)c1`, the max response with KB-3-1 is -0.699%.

In the case of `CCC/C=C/C=C/C(=O)O[C@H]1/C(=C/C(=O)OC)C[C@H]2C[C@H]([C@@H](C)O)OC(=O)C[C@H](O)C[C@@H]3C[C@H](OC(C)=O)C(C)(C)[C@](O)(C[C@@H]4C/C(=C/C(=O)OC)C[C@H](/C=C/C(C)(C)[C@]1(O)O2)O4)O3`, the max response with KB-3-1 was 0.184%.

Turning to `CCCSP(=O)(OCC)SCCC`, the Potency result in the experiment on C33A, in the experiment with CASKI, in the experiment with Es-2 and in the experiment with HeLa was “inactive” each time.

The values above are taken from PubChem BioAssay (NCATS).
